Experimental data published in PubChem BioAssay (NCATS).
Records with an inconclusive call do not appear. Values without a mark were called inactive. The call rests on the fitted dose curve; in most records, active means well fitted activation curve with a large enough effect; inconclusive means small, poorly fitted or top-dose-only effect; inactive means flat fitted curve, though single readings scatter. Where a SMILES comes first, the peptide text is derived from it.

test: Primary redox qHTS assay for identification of artifact compounds. (AID 1845223); settings: Amplex Red/HRP redox cycling with DTT, fluorescence; series mostly up to 53.8 µM; redox activity (% of DA3003): at the top concentration;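 further: 0% = DMSO and 100% = reference compound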
Outline: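 Redox-cycling detection via DTT (250 uM final) oxidation coupled to Amplex Red (25 uM)/HRP (250 mU/mL) in HBSS. 15 min preincubation plus 30 min after DTT, room temperature. Ex/Em 525/598 nm; 4-parameter Hill fit against DMSO and 10 uM DA3003.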

SMILES | redox activity (% of DA3003)
C[C@H]1CC[C@H]2[C@@H](C=C[C@@](C)(O)[C@]2(C)C(=O)CCO)C1 | 15.6%
CC1CCC2(NC1)OC1C(O)C3C4CCC5CC(O[C@@H]6O[C@H](CO)[C@@H](O)[C@H](O)[C@H]6O[C@@H]6O[C@@H](C)[C@H](O)[C@@H](O)[C@H]6O)CCC5(C)C4CCC3(C)C1C2C (stereo partly specified) | -1.89% [at 25.6 µM]
C=C1C(O)CCC2(C)CC3(OC)OC(=O)C(C)=C3CC12 (stereo unspecified) | 0.0021%
CC[C@H]1OC(=O)[C@H](C)C(=O)[C@H](C)[C@@H](OC2O[C@H](C)C[C@H](N(C)C)[C@H]2O)[C@@H](C)C[C@@H](C)C(=O)/C=C/[C@]1(C)O (stereo partly specified) | -7.11% [at 25.6 µM]
C=C1CCC[C@]2(C)CC[C@@](O)(C(=C)C(=O)O)C[C@@H]12 | -0.33%
O=C(N[C@@H]1CC[C@@H](c2cccc(F)c2F)CN(CC(F)(F)F)C1=O)N1CCC(n2c(=O)[nH]c3ncccc32)CC1 | -4.95%
CC12CC(O)C(O)C=C1c1cc(O)cc(O)c1C(=O)O2 (stereo unspecified) | -1.88%
Cn1cc(-c2c[nH]c3ncnc(N4CCOCC4)c23)cn1 | -8.11%
COC(=O)C(CC1(O)c2ccccc2N2C(=O)C(CC(C)C)NC21)n1cnc2ccccc2c1=O (stereo unspecified) | 0.656% [at 25.6 µM]
C=C(C(=O)O)C1CC(OC(=O)CC(C)CC)C2(C)CCCC(=C)C2C1 (stereo unspecified) | 12.5%
O=C(OCc1ccccc1O[C@@H]1O[C@H](CO)[C@@H](O)[C@H](O)[C@H]1O)C1(O)C=CCCC1O (stereo partly specified) | -15.3% [at 25.6 µM]
CC(=O)c1ccc(O[C@@H]2O[C@H](CO[C@@H]3OC[C@@H](O)[C@H](O)[C@H]3O)[C@@H](O)[C@H](O)[C@H]2O)cc1 | -0.16% [at 25.6 µM]
O=C(C1OC1/C=C/c1ccc2c(c1)OCO2)N1CCCCC1 (stereo unspecified) | 13.8%
CC(=O)O[C@H]1C[C@@H](O)C(C)(C)C2C[C@@H](OC(C)=O)[C@@]3(C)C4=CCC(C(CO)CC(O)C5OC5(C)C)[C@]4(C)CCC3[C@]21C (stereo partly specified) | 1.81% [at 25.6 µM]
CC(=O)OC1CC2C(C)(C)C(=O)C=CC2(C)C2CC(=O)C3=C(CCC3C3=CC(O)OC3=O)C12C (stereo unspecified) | 19.9% [at 25.6 µM]
Cc1occc1C(=O)n1ccnc1 | -1.41%

SMILES | redox activity (% of DA3003)
COc1cc(C[C@@]2(O)CO[C@@H](c3ccc(O[C@@H]4O[C@H](CO)[C@@H](O)[C@H](O)[C@H]4O)c(OC)c3)[C@H]2CO)ccc1O | -2.11% [at 25.6 µM]
COc1cc(CO)ccc1O[C@@H]1O[C@H](CO)[C@@H](O)[C@H](O)[C@H]1O | -8.02%
CC1(C)CC[C@]2(C(=O)O)CC[C@]3(C)C(=CCC4[C@@]5(C)C[C@@H](O)[C@H](O)[C@@](C)(CO)C5[C@H](O)C[C@]43C)[C@@H]2C1 (stereo partly specified) | -8.72% [at 25.6 µM]
CC(C)C1NC(=O)CNC(=O)C2CCCN2C(=O)C(Cc2c[nH]c3ccccc23)NC(=O)CNC(=O)C(Cc2ccc(O)cc2)NC(=O)CNC1=O (stereo unspecified) (cyclo(GVGYGWP); configuration not given here) | 13.7% [at 25.6 µM]
CC1=CC(=O)CC(C)(C)C1CCC(C)O[C@@H]1O[C@H](CO)[C@@H](O)[C@H](O)[C@H]1O (stereo partly specified) | 2.78%
CN[C@H](CNC(=O)N1CCC[C@@H]([C@@H](OCCNC(=O)OC)c2cccc(Cl)c2)C1)C[C@H]1CCCOC1 | 13.9%
C=C(C(=O)O)[C@@H]1CC[C@H](C)[C@@H]2CC(=O)C(C)=C2C1 | -7.14%
CC(=O)N[C@H]1[C@H](O[C@H]2CC[C@]3(C)C4CC=C5[C@@H]6CC(C)(C)CC[C@]6(C(=O)O)[C@H](O)C[C@@]5(C)[C@]4(C)CC[C@H]3C2(C)C)O[C@H](CO)[C@@H](O)[C@@H]1O (stereo partly specified) | 7.88% [at 25.6 µM]
CC/C=C\[C@H](O)[C@H](O)C1=C(C)C(=O)[C@]2(O1)C(=O)N[C@@](O)(C(=O)c1ccccc1)[C@@H]2O | 1.96% [at 25.6 µM]
COC(=O)Cn1nc(-c2cccc(OC)c2)c2ccccc21 | 12.9%
CC1(O)CCC2C(C3C1CCC3(C)O)C2(C)C (stereo unspecified) | -1.28%
COc1cnc(-n2cnc(C)n2)c2[nH]cc(C(=O)C(=O)N3CCN(C(=O)c4ccccc4)CC3)c12 | 6.26%
CC1CCC23COC(=O)C2=CC(O)CC3C1(C)CCc1ccoc1 (stereo unspecified) | -1.93%
C/C=C(/C)C(=O)OC1C(OC(C)=O)C23C(O)OC4(CCC5C6(C)CCC(OC7OC(C(=O)O)C(O)C(OC8OC(CO)C(O)C(O)C8OC8OC(C)C(O)C(O)C8OC8OCC(O)C(O)C8O)C7OC7OC(CO)C(O)C(O)C7O)C(C)(C)C6CCC5(C)C4(C)CC2OC(C)=O)C3CC1(C)C (stereo unspecified) | 6.91% [at 11.5 µM]
CC(=O)OC1CCC2(C)C(CCC3(C)C2CC=C2C4CC(C)(C)CCC4(C)CCC23C)C1(C)C(=O)O (stereo unspecified) | -4.44% [at 25.6 µM]
